KAT2A inh: qHTS Assay for Inhibitors of GCN5L2; Histone acetyltransferase KAT2A (Homo sapiens), Q92830; GCN5L2 HAT assay, ThioGlo1 CoA-SH fluorescence; Potency, µM (doses to about 58.9 µM), inactives show at the highest dose activity change, negative = inhibition, usual class: inhibitors; 0.21% of 390,000 active; AID 504327, 2011; also: % is scaled to controls: 0 for no effect and ±100 for the full control effect
Target sequence (Q92830 whole entry, looked up): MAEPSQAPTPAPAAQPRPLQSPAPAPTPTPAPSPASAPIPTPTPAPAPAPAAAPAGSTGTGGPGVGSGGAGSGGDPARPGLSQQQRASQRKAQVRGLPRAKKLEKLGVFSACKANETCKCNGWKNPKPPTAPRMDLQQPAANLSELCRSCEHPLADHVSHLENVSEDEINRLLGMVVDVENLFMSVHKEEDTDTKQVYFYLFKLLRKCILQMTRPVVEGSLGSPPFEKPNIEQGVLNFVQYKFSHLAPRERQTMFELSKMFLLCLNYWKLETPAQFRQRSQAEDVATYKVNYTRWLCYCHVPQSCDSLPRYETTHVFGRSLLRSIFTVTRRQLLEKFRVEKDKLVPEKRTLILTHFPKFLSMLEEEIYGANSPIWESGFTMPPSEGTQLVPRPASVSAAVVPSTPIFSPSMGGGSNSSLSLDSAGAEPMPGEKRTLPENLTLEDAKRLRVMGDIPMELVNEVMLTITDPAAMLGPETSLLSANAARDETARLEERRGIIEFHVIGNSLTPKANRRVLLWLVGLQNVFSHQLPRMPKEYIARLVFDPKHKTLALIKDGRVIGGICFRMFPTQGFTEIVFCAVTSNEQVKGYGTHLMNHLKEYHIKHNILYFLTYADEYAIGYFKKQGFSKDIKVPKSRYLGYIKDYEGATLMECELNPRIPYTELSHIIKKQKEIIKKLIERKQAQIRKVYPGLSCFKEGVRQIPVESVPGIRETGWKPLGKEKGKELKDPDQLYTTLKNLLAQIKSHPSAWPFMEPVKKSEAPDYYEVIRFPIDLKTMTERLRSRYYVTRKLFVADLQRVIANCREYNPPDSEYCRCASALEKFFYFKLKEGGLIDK
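Fluorescence readout, Ex340nm/Em540nm: ThioGlo1 (50uM final) reacts with free CoA thiol released as 20nM GCN5L2 acetylates H3(1-25) peptide (75uM) using acetyl-CoA (70uM). Compound and enzyme sat 15 min beforehand; 20 min room-temperature reaction.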
TSG101-PTAP inh: qHTS Assay for Iinhibitors of HIV-1 Budding by Blocking the Interaction of PTAP/TSG101 | 340,000 tested, under 10 active | Fluorescence polarization, FITC-PTAP peptide / Tsg101 binding | Tumor susceptibility gene 101 protein (Homo sapiens), Q99816 | Potency, µM (series often up to 115 µM), for inactives: top-dose activity change, negative = inhibition, usual class: inhibitors; active = well fitted inhibition curve with a large enough effect in the main read-out, with a control signal flat, not every such curve was filed as active; inconclusive = small, poorly fitted or top-dose-only effect, or effect the other way, or a change in a side signal; inactive = no such curve, though single readings can be large or run the other way; also: % of control where 0% means no effect
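Compounds were pin-transferred onto Tsg101 binding domain (10 uM final) in HEPES pH 7.5 buffer, then FITC-PTAP peptide was added at 50 nM final. After 20 min at RT, polarization reported peptide displacement across a qHTS concentration series.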
PLK1 PBD block: qHTS for Inhibitors of PLK1-PDB (polo-like kinase 1 - polo-box domain): Primary Screen | Serine/threonine-protein kinase PLK1 (Homo sapiens), P53350 | Plk1 PBD binding of FITC phosphopeptide, fluorescence polarization | Potency, µM, for inactives: max response, negative = inhibition, usual class: inhibitors | 2.8% of 360,000 active | AID 720504, 2013; also: series mostly up to about 57 µM; % is scaled to controls: 0 for no effect and ±100 for the full control effect; nearly all actives have a fitted effect of over 65% in size
USP1-UAF1 inh: Inhibitors of USP1/UAF1: Primary Screen | Ubiquitin carboxyl-terminal hydrolase 1 (Homo sapiens), O94782 | recombinant USP1/UAF1, Ub-Rhodamine cleavage fluorescence | Potency, µM (titrated, usually from 57.1 µM), without a hit: at the highest dose activity change, negative = inhibition, usual class: inhibitors | 0.23% of 390,000 active | AID 743255, 2014; also: % is scaled to controls: 0 for no effect and ±100 for the full control effect; nearly all actives have a fitted effect of over 60% in size
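High-throughput fluorogenic screen: 1nM USP1/UAF1 complex, Ub-Rho substrate 150nM final, 50mM HEPES pH 7.8 with 0.5mM EDTA, 0.1 mg/ml BSA, 1mM TCEP and 0.01% Tween-20.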
VDR inhibitor: Inhibitors of the vitamin D receptor (VDR): qHTS; 0.93% of 400,000 active; Vitamin D3 receptor (Homo sapiens), P11473; Potency, µM, inactives show max response, negative = inhibition, hits mostly inhibitors; VDR-SRC2-3 peptide fluorescence polarization, 2 h; also: % is scaled to controls: 0 for no effect and ±100 for the full control effect
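Reagent solutions, kept cold and dark, are dispensed first; compounds are then pinned in at 23 nl, plates briefly spun, and incubated 2 h at ambient temperature. Inhibition of VDR–SRC2-3 peptide binding is read by fluorescence polarization.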
Starred values were filed as active, the others as inactive; u = inconclusive; x = no result given. The list is not random: actives were taken first. Their share in the collection is about 3%. Unless noted, calls follow the shape of the dose curve; as a rule, active = well fitted curve in the direction sought with a large enough effect; inconclusive = small, poorly fitted or top-dose-only effect, or another doubt; inactive = no such curve, though single readings can be large; an effect the other way counts as inactive or inconclusive. Potency is read from the fitted curve at half-maximal effect.

SMILES	KAT2A inh	TSG101-PTAP inh	PLK1 PBD block	USP1-UAF1 inh	VDR inhibitor
CCCCCCCCOc1ccc(C2OC34CCCCC3C(C#N)(C#N)C2(C#N)C(=N)O4)cc1 (stereo unspecified)	-6.8%	u	23.8µM*	u	1.0%
COc1cc(CNc2cccc3[nH]c(C(F)(F)F)nc23)cc(OC)c1	-1.6%	0.9%	26.7µM*	-14.2%	u
CCCCC/C=C\C=C\[C@H](O)CCCCCCCC(=O)O	-8.4%	x	x	x	1.8%
O=C(CN1CCc2cc3c(cc2C1)OCCCO3)Nc1cccc(Br)c1	0.0%	0.3%	-4.6%	-13.1%	-14.5%
Cc1ccc(NC(=O)CCC(=O)NNC(=S)Nc2ccccc2)c(C)c1	-1.6%	2.9%	1.0%	-5.6%	-0.9%
COc1cc(/C=C2\C(=N)N3N=C(S(C)(=O)=O)SC3=NC2=O)cc(OC)c1OCCOc1ccc(C)cc1	-14.4%	-4.4%	21.2µM*	-21.6%	u
O=C(O)C(Cc1ccccc1)N1C(=O)/C(=C/c2ccccc2)SC1=S (stereo unspecified)	-9.7%	-2.2%	u	-15.7%	u
CN(C)c1ccc(/C=N/N2C(=S)SC(C)(C)C2N(O)C(=O)Nc2ccc([N+](=O)[O-])cc2)cc1 (stereo unspecified)	-16.2%	-6.8%	26.7µM*	-12.0%	-22.4%
O=C(NCCc1ccc(F)cc1)Nc1ccc2c(c1)OCO2	-10.0%	-4.2%	8.44µM*	-24.1%	-19.4%
COc1cccc(CNC(=O)CCn2c(=O)c3cccn3c3cccnc32)c1OC	1.0%	x	x	-19.8%	6.7%
COC(=O)C/C=C1\c2ccc3c(c2[C@@H](OC)[C@@H]1C)OCO3	x	x	x	x	-3.3%
Cc1ccc(N2C(=O)C3C4C=CC(CNC(=S)N5CCN(c6cccc(C)c6)C(C)C5)(O4)C3C2=O)cc1 (stereo unspecified)	-13.9%	-1.4%	-12.6%	-15.5%	u
CN(C)c1ccc(/C=C2\SC(=S)N(Nc3ncc(C(F)(F)F)cc3Cl)C2=O)cc1	36.6%	u	52.4%	25.1µM*	-12.8%
Cc1noc(C)c1COC(=O)CCN1c2ccccc2Sc2ccccc21	-12.7%	-1.3%	21.2µM*	-5.1%	u
Cc1ccc(NC(=O)CCC(=O)NNS(=O)(=O)c2ccccc2)c(C)c1	-10.3%	-2.4%	6.7µM*	2.5%	-11.0%
Cc1ccccc1-c1cncnc1Nc1ccc(F)cc1	-17.7%	x	x	x	-9.8%
CCN1C(=NCc2cc(OC)c(OC)c(OC)c2)N[C@@H](c2ccccc2)C(C(=O)OC)=C1C	-1.1%	-2.6%	23.8µM*	11.7%	u
CCOC(=O)c1ccc(-n2c(CCC(=O)O)ccc2-c2cccs2)cc1	-16.6%	-0.2%	18.9µM*	-8.8%	u
COc1ccc(/C=C/C(=O)CC(O)(c2ccccc2)C(F)(F)F)cc1 (stereo unspecified)	-15.4%	-8.3%	-5.6%	-26.3%	35.5µM*
CCc1cccc2c(C(=O)CCl)c[nH]c12	3.8%	-2.9%	23.8µM*	-29.1%	8.6%
CC(C(=O)NCc1cccnc1)c1ccc([N+](=O)[O-])cc1 (stereo unspecified)	u	1.0%	-20.7%	-26.2%	-3.7%
CC(=O)/C(=N\Nc1ccccc1Cl)Sc1nnc(-c2ccccc2)n1-c1ccccc1	5.4%	-0.1%	-1.2%	-22.3%	-4.4%
CCCCS(=O)(=O)/C=C\C=C/S(=O)(=O)CCCC	-6.7%	-3.7%	15µM*	-3.2%	35.5µM*
Cc1ccc(C(=O)O)cc1NC(=O)CCc1ccccc1	-1.5%	-2.1%	16.8µM*	-14.0%	-10.1%
Cn1sc2ccccc2c1=O	x	x	4.74µM*	-10.5%	x
O=C(NCCO)c1ccc2nc(-c3ccco3)c(-c3ccco3)nc2c1	-7.0%	-10.1%	16.8µM*	31.6µM*	35.5µM*

Assay outcomes: PubChem, National Center for Advancing Translational Sciences (NCATS)
